Test results reported in article PMC7862700, “An all-to-all approach to the identification of sequence-specific readers for epigenetic DNA modifications on cytosine”.

What was measured:
Assay in all cases: DAPPL (digital affinity profiling via proximity ligation, sequencing); 10 mM Tris-HCl pH 7.5, 50 mM NaCl, 1 mM DTT, 4% glycerol, room temperature, 30 min; GST-TFs on glutathione beads, 16-mer random dsDNA library, 0.1% formaldehyde crosslink after washing; high values mean tight binding
[1] = biological target: T1, FEV (Homo sapiens, UniProt Q99581 1-238); conditions: protein: recombinant; tags: N-terminal GST; dsDNA, one strand shown
T1 sequence: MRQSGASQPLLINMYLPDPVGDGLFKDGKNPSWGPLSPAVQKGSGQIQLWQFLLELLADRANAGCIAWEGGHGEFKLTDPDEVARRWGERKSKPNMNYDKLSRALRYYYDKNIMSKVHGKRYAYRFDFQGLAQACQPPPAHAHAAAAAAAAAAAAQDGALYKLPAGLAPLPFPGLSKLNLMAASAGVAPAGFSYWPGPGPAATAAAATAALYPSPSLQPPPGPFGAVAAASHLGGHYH
Procedure, shortened: (§1)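 After expression in yeast as GST fusions, human transcription factors were bound to glutathione beads, DNA-barcoded and mixed with a tag-only sample. The pools were incubated with 200 nmole of a 16-mer random double-stranded DNA library in Tris/NaCl/DTT/glycerol buffer (30 min, room temperature), washed and crosslinked with 0.1% formaldehyde. Proximity ligation with BsaI/T4 ligase ran for 1 h at 37 °C, before PCR amplification and sequencing on an Illumina NextSeq500. Binding signal is a hexamer's read frequency for a factor divided by its frequency for the tag-only sample.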

[2] = biological target: ETV5 (Homo sapiens, UniProt P41161 1-510); conditions: protein: recombinant; tags: N-terminal GST; dsDNA, one strand shown
Sequence of ETV5 (P41161 whole entry): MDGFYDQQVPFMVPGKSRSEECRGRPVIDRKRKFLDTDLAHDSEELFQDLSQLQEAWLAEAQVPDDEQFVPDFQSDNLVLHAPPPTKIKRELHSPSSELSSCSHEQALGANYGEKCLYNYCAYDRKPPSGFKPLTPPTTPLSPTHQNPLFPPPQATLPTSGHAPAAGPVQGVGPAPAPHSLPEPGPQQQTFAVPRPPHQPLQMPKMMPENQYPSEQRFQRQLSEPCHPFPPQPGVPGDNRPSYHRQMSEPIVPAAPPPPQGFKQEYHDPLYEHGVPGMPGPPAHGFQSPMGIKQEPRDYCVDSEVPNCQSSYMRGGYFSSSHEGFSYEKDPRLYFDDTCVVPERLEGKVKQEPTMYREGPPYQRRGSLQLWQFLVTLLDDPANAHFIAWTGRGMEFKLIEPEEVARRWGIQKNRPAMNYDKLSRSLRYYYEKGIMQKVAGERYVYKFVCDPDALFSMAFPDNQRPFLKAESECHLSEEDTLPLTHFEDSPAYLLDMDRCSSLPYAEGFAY
Procedure, shortened: as §1

[3] = biological target: HSF1 (Homo sapiens, UniProt Q00613 1-529); conditions: protein: recombinant; tags: N-terminal GST; chain copies: 3; dsDNA, one strand shown
Sequence of HSF1 (Q00613 whole entry): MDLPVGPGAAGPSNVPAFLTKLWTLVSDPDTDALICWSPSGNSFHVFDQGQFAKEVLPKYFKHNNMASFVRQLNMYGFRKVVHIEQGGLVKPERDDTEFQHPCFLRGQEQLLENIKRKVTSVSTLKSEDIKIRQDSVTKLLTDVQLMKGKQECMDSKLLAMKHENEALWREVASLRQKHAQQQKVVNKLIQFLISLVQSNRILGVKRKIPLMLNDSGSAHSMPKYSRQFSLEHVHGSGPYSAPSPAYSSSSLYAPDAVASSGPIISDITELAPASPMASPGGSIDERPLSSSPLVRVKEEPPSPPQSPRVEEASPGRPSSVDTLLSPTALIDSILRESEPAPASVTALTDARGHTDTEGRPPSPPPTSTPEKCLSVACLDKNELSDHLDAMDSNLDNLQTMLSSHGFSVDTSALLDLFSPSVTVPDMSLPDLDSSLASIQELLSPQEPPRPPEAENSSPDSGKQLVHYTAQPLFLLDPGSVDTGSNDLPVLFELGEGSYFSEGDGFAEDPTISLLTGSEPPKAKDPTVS
Procedure, shortened: as §1

[4] = biological target: T2, SPIC (Homo sapiens, UniProt Q8N5J4 1-248); conditions: protein: recombinant; tags: N-terminal GST; dsDNA, one strand shown
T2 sequence: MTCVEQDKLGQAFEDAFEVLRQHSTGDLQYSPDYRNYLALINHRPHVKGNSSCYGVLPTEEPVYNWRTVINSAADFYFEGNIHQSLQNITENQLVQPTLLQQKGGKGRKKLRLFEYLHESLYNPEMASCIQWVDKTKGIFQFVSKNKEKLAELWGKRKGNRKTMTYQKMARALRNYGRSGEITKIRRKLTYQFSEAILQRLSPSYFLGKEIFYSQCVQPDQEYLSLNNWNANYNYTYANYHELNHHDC
Procedure, shortened: as §1

[5] = biological target: ELF4 (Homo sapiens, UniProt Q99607 1-663); conditions: protein: recombinant; tags: N-terminal GST; dsDNA, one strand shown
Sequence of ELF4 (Q99607 whole entry): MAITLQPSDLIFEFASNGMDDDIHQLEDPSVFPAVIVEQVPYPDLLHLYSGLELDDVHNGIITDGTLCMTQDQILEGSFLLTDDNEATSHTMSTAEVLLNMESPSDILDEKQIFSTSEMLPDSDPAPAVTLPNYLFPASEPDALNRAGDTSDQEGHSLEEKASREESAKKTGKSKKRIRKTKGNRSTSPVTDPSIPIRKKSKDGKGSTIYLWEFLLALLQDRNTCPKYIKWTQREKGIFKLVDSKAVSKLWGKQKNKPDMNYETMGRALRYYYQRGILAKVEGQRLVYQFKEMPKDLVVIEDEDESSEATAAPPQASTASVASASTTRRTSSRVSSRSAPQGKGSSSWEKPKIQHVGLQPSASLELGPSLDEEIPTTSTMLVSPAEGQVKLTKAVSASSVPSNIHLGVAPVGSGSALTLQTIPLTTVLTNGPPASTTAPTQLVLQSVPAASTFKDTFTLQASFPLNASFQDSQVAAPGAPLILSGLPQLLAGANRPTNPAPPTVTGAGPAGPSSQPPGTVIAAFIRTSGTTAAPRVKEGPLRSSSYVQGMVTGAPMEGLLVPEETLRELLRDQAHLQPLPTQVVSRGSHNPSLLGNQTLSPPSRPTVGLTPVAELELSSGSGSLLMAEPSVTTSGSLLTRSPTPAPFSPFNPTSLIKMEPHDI
Procedure, shortened: as §1

[6] = biological target: T3, ELK4 (Homo sapiens, UniProt P28324-2 1-405); conditions: protein: recombinant; tags: N-terminal GST; dsDNA, one strand shown
T3 sequence: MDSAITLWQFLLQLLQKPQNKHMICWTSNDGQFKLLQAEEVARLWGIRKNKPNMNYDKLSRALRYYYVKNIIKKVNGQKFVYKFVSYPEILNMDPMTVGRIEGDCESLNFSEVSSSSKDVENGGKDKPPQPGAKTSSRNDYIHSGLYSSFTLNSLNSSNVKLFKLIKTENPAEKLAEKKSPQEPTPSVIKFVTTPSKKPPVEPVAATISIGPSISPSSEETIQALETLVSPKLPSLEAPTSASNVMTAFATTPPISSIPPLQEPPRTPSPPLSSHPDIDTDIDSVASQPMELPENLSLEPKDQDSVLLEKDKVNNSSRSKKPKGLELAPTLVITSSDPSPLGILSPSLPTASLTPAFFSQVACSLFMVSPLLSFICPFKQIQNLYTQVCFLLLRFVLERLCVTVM
Procedure, shortened: as §1

[7] = biological target: T4, ETV2 (Homo sapiens, UniProt O00321 1-342); conditions: protein: recombinant; tags: N-terminal GST; dsDNA, one strand shown
T4 sequence: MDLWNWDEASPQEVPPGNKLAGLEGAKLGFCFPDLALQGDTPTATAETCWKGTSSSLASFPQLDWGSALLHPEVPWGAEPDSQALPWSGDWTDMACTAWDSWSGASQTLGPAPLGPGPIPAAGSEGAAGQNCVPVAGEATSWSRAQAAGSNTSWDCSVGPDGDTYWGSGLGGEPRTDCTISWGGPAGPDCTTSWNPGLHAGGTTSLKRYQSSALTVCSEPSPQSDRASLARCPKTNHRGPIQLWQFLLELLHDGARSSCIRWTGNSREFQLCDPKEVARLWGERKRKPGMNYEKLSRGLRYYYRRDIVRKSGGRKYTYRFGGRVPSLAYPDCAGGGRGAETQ
Procedure, shortened: as §1

[8] = biological target: T5, ELF3 (Homo sapiens, UniProt P78545 1-371); conditions: protein: recombinant; tags: N-terminal GST; dsDNA, one strand shown
T5 sequence: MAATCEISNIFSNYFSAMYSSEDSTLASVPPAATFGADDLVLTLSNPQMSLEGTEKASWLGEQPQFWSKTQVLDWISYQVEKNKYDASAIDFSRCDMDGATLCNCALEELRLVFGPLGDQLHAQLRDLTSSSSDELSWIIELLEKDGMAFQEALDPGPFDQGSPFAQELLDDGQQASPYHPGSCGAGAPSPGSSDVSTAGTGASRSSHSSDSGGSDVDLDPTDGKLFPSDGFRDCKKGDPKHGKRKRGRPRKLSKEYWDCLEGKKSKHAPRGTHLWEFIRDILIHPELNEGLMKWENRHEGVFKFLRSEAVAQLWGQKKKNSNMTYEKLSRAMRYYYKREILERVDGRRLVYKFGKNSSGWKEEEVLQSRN
Procedure, shortened: as §1

[9] = biological target: CRX (Homo sapiens, UniProt O43186 1-299); conditions: protein: recombinant; tags: N-terminal GST; dsDNA, one strand shown
Sequence of CRX (O43186 whole entry): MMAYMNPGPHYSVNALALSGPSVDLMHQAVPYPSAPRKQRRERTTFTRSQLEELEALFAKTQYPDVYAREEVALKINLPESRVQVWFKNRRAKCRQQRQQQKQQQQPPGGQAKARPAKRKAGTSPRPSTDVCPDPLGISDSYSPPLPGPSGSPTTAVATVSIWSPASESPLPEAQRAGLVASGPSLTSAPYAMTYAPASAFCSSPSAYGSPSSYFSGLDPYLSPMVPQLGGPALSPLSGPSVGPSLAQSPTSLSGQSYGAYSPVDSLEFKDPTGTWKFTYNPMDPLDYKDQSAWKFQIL
Procedure, shortened: as §1

[10] = biological target: ETV1 (Homo sapiens, UniProt P50549 1-477); conditions: protein: recombinant; tags: N-terminal GST; dsDNA, one strand shown
Sequence of ETV1 (P50549 whole entry): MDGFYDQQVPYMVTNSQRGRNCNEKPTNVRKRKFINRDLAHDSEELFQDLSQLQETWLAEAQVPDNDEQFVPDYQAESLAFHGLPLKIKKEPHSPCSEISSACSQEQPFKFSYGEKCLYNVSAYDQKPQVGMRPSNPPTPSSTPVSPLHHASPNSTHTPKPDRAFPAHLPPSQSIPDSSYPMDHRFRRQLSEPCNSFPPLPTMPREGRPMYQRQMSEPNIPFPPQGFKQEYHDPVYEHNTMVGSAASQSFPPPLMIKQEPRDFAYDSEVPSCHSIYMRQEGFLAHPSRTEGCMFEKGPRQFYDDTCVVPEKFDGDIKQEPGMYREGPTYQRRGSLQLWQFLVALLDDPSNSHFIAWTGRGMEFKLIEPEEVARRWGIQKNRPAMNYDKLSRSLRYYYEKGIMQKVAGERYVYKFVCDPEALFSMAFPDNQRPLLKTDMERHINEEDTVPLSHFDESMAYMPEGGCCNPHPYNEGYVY
Procedure, shortened: as §1

[11] = biological target: T6, ERF (Homo sapiens, UniProt P50548 1-548); conditions: protein: recombinant; tags: N-terminal GST; dsDNA, one strand shown
T6 sequence: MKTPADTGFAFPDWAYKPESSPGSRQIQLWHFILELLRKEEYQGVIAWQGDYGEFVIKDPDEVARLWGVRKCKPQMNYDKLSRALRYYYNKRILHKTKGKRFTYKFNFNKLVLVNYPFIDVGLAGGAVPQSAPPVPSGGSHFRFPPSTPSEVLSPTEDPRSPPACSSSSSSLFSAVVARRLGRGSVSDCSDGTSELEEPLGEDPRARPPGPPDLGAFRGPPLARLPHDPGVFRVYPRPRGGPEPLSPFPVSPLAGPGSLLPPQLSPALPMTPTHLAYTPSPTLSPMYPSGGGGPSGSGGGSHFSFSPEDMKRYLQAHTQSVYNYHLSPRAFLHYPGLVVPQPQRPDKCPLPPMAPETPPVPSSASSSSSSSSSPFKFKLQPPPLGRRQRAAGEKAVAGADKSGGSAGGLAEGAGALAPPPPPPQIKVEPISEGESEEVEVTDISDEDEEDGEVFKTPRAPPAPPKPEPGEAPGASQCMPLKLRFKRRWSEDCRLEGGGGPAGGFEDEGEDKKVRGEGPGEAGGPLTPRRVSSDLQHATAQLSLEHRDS
Procedure, shortened: as §1

[12] = biological target: T7, ETV3L (Homo sapiens, UniProt Q6ZN32 1-361); conditions: protein: recombinant; tags: N-terminal GST; dsDNA, one strand shown
T7 sequence: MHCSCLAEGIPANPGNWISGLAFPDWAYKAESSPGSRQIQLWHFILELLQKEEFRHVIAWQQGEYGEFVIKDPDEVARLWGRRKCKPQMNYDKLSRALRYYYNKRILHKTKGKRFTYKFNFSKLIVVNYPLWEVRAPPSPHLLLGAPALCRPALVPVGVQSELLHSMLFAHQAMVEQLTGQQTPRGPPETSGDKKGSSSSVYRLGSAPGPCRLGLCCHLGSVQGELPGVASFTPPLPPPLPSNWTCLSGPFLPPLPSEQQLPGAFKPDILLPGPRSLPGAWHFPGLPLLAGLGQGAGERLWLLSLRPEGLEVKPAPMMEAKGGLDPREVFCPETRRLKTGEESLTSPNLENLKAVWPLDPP
Procedure, shortened: as §1

[13] = biological target: T8, ETS2 (Homo sapiens, UniProt P15036 1-469); conditions: protein: recombinant; tags: N-terminal GST; dsDNA, one strand shown
T8 sequence: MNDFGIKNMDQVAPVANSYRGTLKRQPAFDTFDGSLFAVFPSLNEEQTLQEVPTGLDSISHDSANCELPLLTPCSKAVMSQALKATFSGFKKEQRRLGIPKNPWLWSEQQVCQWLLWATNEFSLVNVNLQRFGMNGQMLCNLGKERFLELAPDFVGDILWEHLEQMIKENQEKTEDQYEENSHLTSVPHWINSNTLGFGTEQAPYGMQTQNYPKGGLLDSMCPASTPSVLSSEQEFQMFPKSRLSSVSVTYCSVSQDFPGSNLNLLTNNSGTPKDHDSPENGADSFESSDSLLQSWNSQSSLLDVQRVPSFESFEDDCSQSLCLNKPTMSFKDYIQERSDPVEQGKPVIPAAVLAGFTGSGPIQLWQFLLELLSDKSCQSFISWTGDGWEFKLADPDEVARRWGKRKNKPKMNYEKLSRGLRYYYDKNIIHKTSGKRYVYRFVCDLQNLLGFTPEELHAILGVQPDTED
Procedure, shortened: as §1

[14] = biological target: T9, SPDEF (Homo sapiens, UniProt O95238 1-335); conditions: protein: recombinant; tags: N-terminal GST; dsDNA, one strand shown
T9 sequence: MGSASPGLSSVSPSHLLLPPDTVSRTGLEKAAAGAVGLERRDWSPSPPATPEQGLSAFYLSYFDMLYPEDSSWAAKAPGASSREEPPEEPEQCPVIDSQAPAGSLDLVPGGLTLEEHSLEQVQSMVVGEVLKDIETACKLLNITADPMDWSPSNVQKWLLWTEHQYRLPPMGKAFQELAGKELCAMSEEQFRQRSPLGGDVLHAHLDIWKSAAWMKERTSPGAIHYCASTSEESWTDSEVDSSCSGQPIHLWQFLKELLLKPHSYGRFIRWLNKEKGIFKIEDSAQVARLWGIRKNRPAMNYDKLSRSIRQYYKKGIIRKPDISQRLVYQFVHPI
Procedure, shortened: as §1

[15] = biological target: T10, ETV7 (Homo sapiens, UniProt Q9Y603 1-341); conditions: protein: recombinant; tags: N-terminal GST; dsDNA, one strand shown
T10 sequence: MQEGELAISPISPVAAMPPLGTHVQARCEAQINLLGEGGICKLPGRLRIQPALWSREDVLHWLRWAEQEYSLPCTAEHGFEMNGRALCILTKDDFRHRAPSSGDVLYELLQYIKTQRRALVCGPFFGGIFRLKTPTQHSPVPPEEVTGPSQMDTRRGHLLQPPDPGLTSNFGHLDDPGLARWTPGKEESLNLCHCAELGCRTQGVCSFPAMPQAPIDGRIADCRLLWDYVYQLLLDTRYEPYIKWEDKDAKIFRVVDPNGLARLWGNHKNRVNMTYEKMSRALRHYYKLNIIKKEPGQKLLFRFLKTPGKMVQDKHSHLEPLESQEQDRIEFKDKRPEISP
Procedure, shortened: as §1

[16] = biological target: T11, ELF5 (Homo sapiens, UniProt Q9UKW6-2 1-255); conditions: protein: recombinant; tags: N-terminal GST; dsDNA, one strand shown
T11 sequence: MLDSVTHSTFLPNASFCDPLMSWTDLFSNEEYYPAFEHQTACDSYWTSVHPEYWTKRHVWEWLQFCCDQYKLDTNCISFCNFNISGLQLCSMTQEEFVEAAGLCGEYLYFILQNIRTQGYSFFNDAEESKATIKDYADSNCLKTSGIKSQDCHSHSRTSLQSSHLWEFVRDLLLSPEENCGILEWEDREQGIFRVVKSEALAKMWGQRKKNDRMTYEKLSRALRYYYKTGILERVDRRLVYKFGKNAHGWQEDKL
Procedure, shortened: as §1

[17] = biological target: T12, ETV3 (Homo sapiens, UniProt P41162-2 1-143); conditions: protein: recombinant; tags: N-terminal GST; dsDNA, one strand shown
T12 sequence: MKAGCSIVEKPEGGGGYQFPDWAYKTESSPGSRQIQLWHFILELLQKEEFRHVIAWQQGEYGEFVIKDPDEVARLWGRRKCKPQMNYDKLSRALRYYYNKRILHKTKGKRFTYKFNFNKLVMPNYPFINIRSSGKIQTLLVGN
Procedure, shortened: as §1

[18] = biological target: ETV6 (Homo sapiens, UniProt P41212 1-452); conditions: protein: recombinant; tags: N-terminal GST; dsDNA, one strand shown
Sequence of ETV6 (P41212 whole entry): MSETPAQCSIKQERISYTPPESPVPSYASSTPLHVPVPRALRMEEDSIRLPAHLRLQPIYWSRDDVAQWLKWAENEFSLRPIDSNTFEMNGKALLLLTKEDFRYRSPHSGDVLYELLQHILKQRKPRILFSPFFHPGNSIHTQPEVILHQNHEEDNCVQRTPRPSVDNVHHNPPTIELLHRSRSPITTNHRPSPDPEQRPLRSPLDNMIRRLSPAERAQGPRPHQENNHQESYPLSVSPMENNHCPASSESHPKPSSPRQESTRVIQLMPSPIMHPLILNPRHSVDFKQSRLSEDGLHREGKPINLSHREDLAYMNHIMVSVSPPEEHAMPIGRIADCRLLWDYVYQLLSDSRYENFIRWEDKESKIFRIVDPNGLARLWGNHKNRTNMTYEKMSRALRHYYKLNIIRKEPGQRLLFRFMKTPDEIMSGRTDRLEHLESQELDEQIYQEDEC
Procedure, shortened: as §1

ATTAAA
binding signal [1]: 1.1 fold enrichment (6-mer frequency, TF over GST control) | binding signal [2]: 1.2 fold enrichment (6-mer frequency, TF over GST control) | binding signal [3]: 1.97 fold enrichment (6-mer frequency, TF over GST control) | binding signal [4]: 1.14 fold enrichment (6-mer frequency, TF over GST control) | binding signal [5]: 1.16 fold enrichment (6-mer frequency, TF over GST control) | binding signal [6]: 1.1 fold enrichment (6-mer frequency, TF over GST control) | binding signal [7]: 1.16 fold enrichment (6-mer frequency, TF over GST control) | binding signal [8]: 1.05 fold enrichment (6-mer frequency, TF over GST control) | binding signal [9]: 2.99 fold enrichment (6-mer frequency, TF over GST control) | binding signal [10]: 1.18 fold enrichment (6-mer frequency, TF over GST control) | binding signal [11]: 1.3 fold enrichment (6-mer frequency, TF over GST control) | binding signal [12]: 1.24 fold enrichment (6-mer frequency, TF over GST control) | binding signal [13]: 1.12 fold enrichment (6-mer frequency, TF over GST control) | binding signal [14]: 1.14 fold enrichment (6-mer frequency, TF over GST control) | binding signal [15]: 1.1 fold enrichment (6-mer frequency, TF over GST control) | binding signal [16]: 1.12 fold enrichment (6-mer frequency, TF over GST control) | binding signal [17]: 1.12 fold enrichment (6-mer frequency, TF over GST control) | binding signal [18]: 1.18 fold enrichment (6-mer frequency, TF over GST control)
